Source: PubChem BioAssay (several laboratories)
BoNT-A LC inh2 = blocks Botulinum neurotoxin A light chain protease; multiplex microsphere protease substrate cleavage, flow cytometry; inhibition, % at 10 µM; hit rate 0.17% among 360,000; AID 588499; in the data active = inhibition above about 30%; inconclusive = no clear call, values can overlap the other calls; also: plate controls were buffer without enzyme for full effect and enzyme alone for no effect
GDH-TPI counter-1 = inhibits GDH-TPI coupling enzymes, artifact for Mtb FBA screen. inhibition, % at 4.8 µM. hit rate 1.2% among 360,000. GDH-TPI coupled enzyme counterscreen, NADH absorbance. AID 588335; in the data active = inhibition above about 30%;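 also: 0% = DMSO wells and 100% = wells lacking the enzyme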
BoNT F protease = BoNT F light chain protease inhibition | Multiplex microsphere protease cleavage assay, flow cytometry | inhibition, % at 10 µM | hit rate 0.22% among 360,000; in the data active = inhibition above about 35%, passing the limit was not always enough; inconclusive = no clear call, values can overlap the other calls; also: plate controls were buffer without enzyme for full effect and enzyme alone for no effect
Anthrax LF prot = inhibitors of Bacillus anthracis lethal factor protease | multiplex microsphere protease cleavage assay, LF | inhibition, % at 10 µM | hit rate 0.12% among 360,000 | AID 588501 | P15917; in the data active = inhibition above about 30%; inconclusive = no clear call, values can overlap the other calls; also: plate controls were buffer without enzyme for full effect and enzyme alone for no effect
Autofluor counter = flagged as autofluorescent in microsphere protease counterscreen; compound autofluorescence counterscreen, microsphere flow cytometry; stronger effect = higher value; fluorescence intensity (concentration not given with the values); hit rate 3.1% among 360,000; AID 624483; in the data active = fluorescence intensity above about 16000; inconclusive = no clear call, values can overlap the other calls
Mtb FBA inh = inhibitors of M. tuberculosis fructose-bisphosphate aldolase. P9WQA3. purified M. tuberculosis FBA, fluorescence read-out. inhibition, % at 1 µM. hit rate 2.3% among 360,000;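 also: 0% = vehicle and 100% = reference inhibitor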
Target sequence (P9WQA3 whole entry, looked up): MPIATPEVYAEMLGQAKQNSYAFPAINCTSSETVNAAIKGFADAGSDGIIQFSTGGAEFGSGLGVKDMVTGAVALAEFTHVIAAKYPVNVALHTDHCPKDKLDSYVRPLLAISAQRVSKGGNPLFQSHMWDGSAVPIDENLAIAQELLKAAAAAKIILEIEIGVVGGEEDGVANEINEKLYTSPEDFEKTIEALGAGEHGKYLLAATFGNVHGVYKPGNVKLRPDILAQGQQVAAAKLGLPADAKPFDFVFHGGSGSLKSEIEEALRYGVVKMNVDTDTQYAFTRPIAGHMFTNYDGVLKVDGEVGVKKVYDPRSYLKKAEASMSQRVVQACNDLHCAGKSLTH
Mtb FBA inh conf = Mtb FBA inhibition, confirmed; shares compounds with Mtb FBA inh; purified M. tuberculosis FBA, fluorescence read-out; inhibition, % at 1 µM; hit rate 78% among 5,600; AID 651616;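 also: 0% = vehicle wells and 100% = reference inhibitor wells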
GDH-TPI counter-2 = inhibits GDH-TPI coupling enzymes, flagging Mtb FBA hits; inhibition, % at 1 µM; shares compounds with Mtb FBA inh; hit rate 81% among 5,600; GDH-TPI coupled enzyme counterscreen, fluorescence; AID 652141; in the data active = inhibition above about 10%
* hit, by the source's call; ? = inconclusive; . = no result given; + = active, no number. In the library only some 6.6% were active in any assay of this set; here they are far more common. Rule as the data show it, unless noted: active = inhibition above about 27%; inactive = the rest.

SMILES	BoNT-A LC inh2	GDH-TPI counter-1	BoNT F protease	Anthrax LF prot	Autofluor counter	Mtb FBA inh	Mtb FBA inh conf	GDH-TPI counter-2
OCCn1nc2c3ccccc3nc-2n(-c2ccccc2)c1=S	-1	2	-2	-3	3165	31*	136*	116*
CCn1c2ccc(F)cc2c2nnc(SCCN3CCCCC3)nc21	3	15	27	3	4136	-5	.	.
CCOC(=O)NN1C(=O)c2ccccc2NC1c1ccccc1 (centres undefined)	0	8	-5	1	7516	39*	+	+
N#Cc1nc(-c2ccccc2)oc1N1CCN(C(=O)c2ccco2)CC1	0	19	2	-1	6041	68*	41*	32*
CCc1cc2c(CN(C)Cc3ccccc3F)cc(=O)oc2cc1O	-3	6	-15	-10	3910	58*	+	+
C[C@H](O)[C@@H]1C(=O)N2CCc3c([nH]c4ccccc34)[C@@H]2C[C@@H]1N(C)S(=O)(=O)c1ccccc1	1	11	-3	4	4023	72*	+	+
CCOc1cccc(OCCCCN2CCCCC2)c1	1	6	0	-7	10400	0	.	.
COc1cc(OC)cc(C(=O)NN(CCC#N)C2=NS(=O)(=O)c3ccccc32)c1	1	1	-30	2	3347	6	.	.
CCCCC(=O)NC(=S)Nc1cccc(C(=O)O)c1	1	4	2	-2	3963	-3	.	.
O=C(CN1CCCCCC1)NCC1CCCO1 (centres undefined)	-1	-3	1	-5	4689	97*	80*	73*
CN(C)C1=NCC(CSC(=N)N)S1 (centres undefined)	0	-1	-1	-6	3380	68*	200*	175*
Cc1nc2ncnn2c(C)c1Cc1ccc(Cl)cc1F	0	-9	7	-4	4524	1	.	.
CCC(=O)Nc1cc2nn(-c3ccc(OC)cc3)nc2cc1C	1	3	1	3	7899	66*	39*	28*
CC(C)C1C(=O)N(Cc2cn(CC3CCCCC3)nn2)CCS(=O)(=O)N1Cc1ccc(-c2ccccc2)cc1 (centres undefined)	0	11	-6	2	2995	5	.	.
Cc1ccc(-c2cc(C(=O)NCc3ccccn3)c3ccccc3n2)cc1C	0	11	0	-1	4111	46*	136*	94*
CC(=O)Nc1cc(-c2ccc(C(=O)N3CCOCC3)cc2)cn2c(-c3ccc(S(C)(=O)=O)cc3)cnc12	0	11	-3	-1	3844	28*	+	+
CCCOc1ncnc2c1[nH]c1ccc(OC)cc12	0	5	-5	-3	6098	18	.	.
Nc1nnc(-c2ccncc2)s1	3	9	3	-7	15057	52*	5	-1
Cc1nc2nc(-c3ccc(F)cc3)cn2nc1C	4	9	7	-4	3804	50*	43*	38*
CCOc1ccc(N(CC(=O)Nc2ccc(OC)cc2)S(=O)(=O)c2c(C)noc2C)cc1	0	10	-3	-16	4033	3	.	.
Cc1nn(CC(=O)Nc2ccccc2C(F)(F)F)c(=O)c2cccn12	0	2	2	-1	5778	4	.	.
Cc1nn(-c2ccccn2)c2nc(-c3cccs3)cc(C(=O)N3CCOCC3)c12	-4	31*	-36	-10	3463	105*	59*	59*
Cc1oc2c(CN3CCCCC3C)c(O)ccc2c(=O)c1-c1ccc(Br)cc1 (centres undefined)	2	11	?	-13	4049	108*	118*	97*
CCC(C)NC(=O)c1ccccc1SC (centres undefined)	0	2	-1	-4	4500	4	.	.
COc1ccc(-c2oc3ccccc3c2C(=O)Oc2ccccc2)cc1	0	2	-5	-8	3960	91*	29*	27*
SMILES	BoNT-A LC inh2	GDH-TPI counter-1	BoNT F protease	Anthrax LF prot	Autofluor counter	Mtb FBA inh	Mtb FBA inh conf	GDH-TPI counter-2
Cc1ccc(S(=O)(=O)Oc2cccc(/C=N/n3cnnc3)c2)cc1	0	1	4	-1	2087	-1	.	.
CC(C)c1c(C(=O)N/N=C/c2cccs2)nnn1-c1nonc1N	0	24	1	1	5372	0	.	.
COCCn1c(=N)c(S(=O)(=O)c2ccc(F)cc2)cc2c(=O)n3ccccc3nc21	2	9	7	2	5398	34*	52*	41*
O=C(O)C1=C[C@H](c2ccc(C(F)(F)F)cc2)C[C@H](OCc2ccc(CO)cc2)O1	0	-3	-2	-6	3575	-3	.	.
CCn1cc(-c2cc(C(=O)O)c3ccccc3n2)cn1	-1	3	-4	-2	4552	54*	60*	44*
COc1ccc(CCN2C(=O)C3C4C=CC(C5CC45)C3C2=O)cc1OC (centres undefined)	0	1	4	2	4674	0	.	.
COc1ccc(NS(=O)(=O)N2CCOCC2)cc1	1	5	4	-3	5483	24	.	.
O=C(CN1C(=O)c2ccccc2C1=O)NCC1COc2ccccc2O1 (centres undefined)	-1	-5	-13	-4	4846	-1	.	.
CCO[C@H]1OC(C(=O)NCc2ccccc2)=C[C@@H](c2cn(C(C)=O)c3ccccc23)[C@@H]1CCCO	0	7	-4	-6	3710	-1	.	.
Cc1ccc(S(=O)(=O)N2CCC(C(=O)NNC(=O)c3ccccc3O)CC2)cc1	1	14	16	0	?	19	.	.
Cc1csc(NC(=O)CSc2nc3ccccc3s2)n1	-1	14	8	-3	2323	2	.	.
COc1ccc(NC(=O)c2cc(C3CCCCN3S(=O)(=O)Cc3ccccc3)on2)cn1 (centres undefined)	0	1	0	1	3907	1	.	.
CNC(=O)c1cc2cc(OC)ccc2oc1=N	1	6	7	-3	9136	54*	28*	16*
COc1ccc(CCNC(=O)c2ccc(CS(=O)(=O)c3ccc(C)cc3)o2)cc1OC	0	-1	0	7	4495	-1	.	.
COc1ccc(/C=N/NC(=O)c2cccc3ccccc23)c(OC)c1OC	0	23	-3	-7	6874	2	.	.
COC(=O)c1c(C(=O)OC)c(-c2ccc(Cl)c(Cl)c2)n2c1CCC2	0	-2	1	-6	10365	0	.	.
O=C1c2ccccc2NC(c2ccccc2)N1CCCN1CCOCC1 (centres undefined)	-1	9	-9	-6	6351	48*	123*	107*
CCN(CC)C(=O)COc1ccc2c3c(c(=O)oc2c1C)CCCC3	1	10	-1	-10	4105	64*	+	+
CC1NS(=O)(=O)c2cc([N+](=O)[O-])ccc21 (centres undefined)	0	.	-4	-2	5622	.	.	.
COCCn1cc(C(=O)NCCCN2CCC(C)CC2)c2c3ccccc3n(C)c2c1=O	0	12	0	-2	11153	28*	+	+
